This passage reports outcome results from PubChem BioAssay AID2284356 (EPA ToxCast).

Records with an inconclusive call do not appear. Active and inactive are the calls of the source. Rule for the calls: active = hit-call score of the fitted dose curve at least 0.9, where 1 is the maximum; inconclusive = response in the unintended direction; inactive = score below 0.9.

This assay addresses zebrafish Estrogen Receptor (ER1), esr1 (gene 259252) (UniProt P57717). Description: ATG_zfER1_EcoTox2: Attagene TRANS-FACTORIAL EcoTox-2 HepG2 Assay for zebrafish Estrogen Receptor (ER1). Here is the method: ATG_EcoTox2 is a cell-based, multiplexed assay created by modifying the existing Attagene TRANS-FACTORIAL system to include a panel of nuclear receptors from some or all the following species: human (Homo sapiens), african clawed frog (Xenopus laevis), rainbow trout (Oncorhynchus mykiss), japanese medaka (Oryzias latipes), and zebrafish (Danio rerio). The ECOTOX2-FACTORIAL format uses HepG2, a human liver cell line, with measurements taken at 24 hours after chemical dosing in a 24-well plate. ATG_zfER1_EcoTox2 is one of 29 assay components calculated in the ATG_EcoTox2 assay. It is designed to make measurements of mRNA induction, a form of inducible reporter, as detected with fluorescence intensity signals by Reverse transcription polymerase chain reaction (RT-PCR) and Capillary electrophoresis technology.The assay endpoint ATG_zfER1_EcoTox2 was analyzed in the positive analysis fitting direction relative to DMSO as the negative control and baseline of activity. Using a type of inducible reporter, measures of mRNA for gain-of-signal activity can be used to understand the reporter gene at the transcription factor-level as they relate to the gene ER. Furthermore, this assay endpoint can be referred to as a primary readout, because this assay has produced multiple assay endpoints where this one serves a reporter gene function. To generalize the intended target to other relatable targets, this assay endpoint is annotated to the nuclear receptor intended target family, where the subfamily is steroidal.
Human liver HepG2 cells are transiently transfected with multiple reporter transcription units (MRTUs) in 6-well plates using FuGene 6 reagent (Roche; 3 ml FuGene/1 mg DNA). The MRTU constructs are regulated by a cis-regulating element (promoter). Each RTU expresses a GAL4-UAS that regulates the transcription of a nearby target reporter gene sequence. A major difference between the CIS and TRANS system is that in CIS activities of endogenous TFs are measured, whereas the TRANS assay evaluates changes in activities of exogenous, chimeric NR-Gal4 proteins. […] At the end of 24 hour incubation, total RNA was isolated using TriZol reagent (Invitrogen). The isolated RNA is then reverse-transcribed using oligo(dT) primer and Mo-MLV reverse transcriptase (Invitrogen) with DNAse I (Ambion) treatment for 30 min. The one-tenth of the produced cDNA was amplified by PCR using Taq DNA polymerase (Invitrogen) and two reporter sequence-specific primers. The PCR products were fluorescently labeled by primer extension with 6-arboxyfluorescein (6-FAM) 5'-labeled reporter sequence-specific primer (2 min at 95 C, 20 s at 68 C and 10 min at 72 C) and these products were digested with 5U of HpaI (New England Biolabs) for 2h at 37 C. The fragments were purified using Qiaquick PCR columns (Qiagen), analyzed on an ABI 3130xL genetic analyzer (Applied Biosystems) with peak positions identified by using a set of X-rhodamine (ROX)-labeled MapMarker1000 molecular weight standards (BioVentures). The raw capillary electrophoresis data was processed using Attagraph software (Attagene).

zebrafish Estrogen Receptor (ER1), esr1 (gene 259252), sequence (P57717 whole entry, looked up): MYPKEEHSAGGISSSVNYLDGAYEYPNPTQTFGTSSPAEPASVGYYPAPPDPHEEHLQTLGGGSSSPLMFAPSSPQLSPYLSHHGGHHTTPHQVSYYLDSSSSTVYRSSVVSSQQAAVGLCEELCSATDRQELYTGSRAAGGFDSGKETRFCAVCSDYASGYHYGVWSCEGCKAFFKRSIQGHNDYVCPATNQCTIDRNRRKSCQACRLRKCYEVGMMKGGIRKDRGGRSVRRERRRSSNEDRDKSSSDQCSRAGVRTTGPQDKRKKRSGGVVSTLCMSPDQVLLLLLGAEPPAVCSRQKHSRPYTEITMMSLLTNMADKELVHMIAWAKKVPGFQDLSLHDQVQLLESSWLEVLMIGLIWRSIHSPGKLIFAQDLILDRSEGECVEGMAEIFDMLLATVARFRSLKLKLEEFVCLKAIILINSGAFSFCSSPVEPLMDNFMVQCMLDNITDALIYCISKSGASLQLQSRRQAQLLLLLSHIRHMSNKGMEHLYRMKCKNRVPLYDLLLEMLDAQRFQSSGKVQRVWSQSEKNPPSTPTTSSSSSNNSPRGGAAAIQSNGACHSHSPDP

Regarding `C[C@]12C=CC(=O)C=C1CC[C@@H]1[C@@H]2C(=O)C[C@@]2(C)[C@H]1CC[C@]2(O)C(=O)CO`, the call was inactive.
As for `CC(C)(Oc1ccc(CCNC(=O)c2ccc(Cl)cc2)cc1)C(=O)O`, the call was inactive.
As to `CC(C)(Oc1ccc(C2CC2(Cl)Cl)cc1)C(=O)O` (centres undefined), the result was inactive.
For the compound `CC(C)OC(=O)C(C)(C)Oc1ccc(C(=O)c2ccc(Cl)cc2)cc1`, the result was inactive.
With `C[C@@H]1C[C@H]2[C@@H]3CCC4=CC(=O)C=C[C@]4(C)[C@@]3(F)[C@@H](O)C[C@]2(C)[C@@]1(O)C(=O)COP(=O)(O)O` the entry was “inactive”; with `CC(c1cc2ccccc2s1)N(O)C(N)=O` (centres undefined), “inactive”.
Take `C=C(c1ccc(C(=O)O)cc1)c1cc2c(cc1C)C(C)(C)CCC2(C)C`: the compound was called inactive.
With `CC(C)(Oc1ccc(Cl)cc1)C(=O)O` the entry was “inactive”; with `Cc1ccc(C)c(OCCCC(C)(C)C(=O)O)c1`, “inactive”.
